Measurements taken from PubChem BioAssay (EPA / NIEHS).
The source made the active and inactive calls. The calls were made as follows: active = hit-call score of the fitted dose curve at least 0.9, where 1 is the maximum; inactive = score below 0.9.

System: not listed separately
Assay: ATG_CRE_CIS: Attagene CIS-FACTORIAL HepG2 Assay for human cAMP Responsive Element (CRE) binding protein 3 (AID 2282926)
Details: HepG2 CRE cis-reporter, Attagene multiplexed mRNA; actives raise or lower the signal
Method in brief: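 Multiplexed transcription-unit reporters transfected into HepG2; 24 h dosing; RT-PCR/capillary electrophoresis fluorescence read-out; bidirectional fit vs DMSO.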

| SMILES | outcome |
| --- | --- |
| C=C(C)[C@@H]1CC=C(C=O)CC1 | inactive |
| COCCl | inactive |
| N#Cc1ccc(Cl)cc1 | inactive |
| BrCC(Br)c1ccccc1 (stereo not given) | inactive |
| CCOC(=O)C(SP(=S)(OC)OC)c1ccccc1 (stereo not given) | inactive |

Molecular target: CCAAT/enhancer-binding protein beta (Homo sapiens) (UniProt P17676)
Assay: ATG_C_EBP_CIS: Attagene CIS-FACTORIAL HepG2 Assay for human CCAAT/Enhancer Binding Protein (C/EBP) beta (AID 2282927)
Details: HepG2 Attagene cis-factorial transcription factor reporter; actives raise or lower the signal
Method in brief: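 RT-PCR/capillary electrophoresis fluorescence of reporter mRNA, 24 h post-dose, in HepG2 cells carrying transfected cis-promoter reporter units. Bidirectional curve fitting against DMSO baseline captures gain or loss of signal.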

CCAAT/enhancer-binding protein beta (Homo sapiens), sequence (P17676 whole entry, looked up): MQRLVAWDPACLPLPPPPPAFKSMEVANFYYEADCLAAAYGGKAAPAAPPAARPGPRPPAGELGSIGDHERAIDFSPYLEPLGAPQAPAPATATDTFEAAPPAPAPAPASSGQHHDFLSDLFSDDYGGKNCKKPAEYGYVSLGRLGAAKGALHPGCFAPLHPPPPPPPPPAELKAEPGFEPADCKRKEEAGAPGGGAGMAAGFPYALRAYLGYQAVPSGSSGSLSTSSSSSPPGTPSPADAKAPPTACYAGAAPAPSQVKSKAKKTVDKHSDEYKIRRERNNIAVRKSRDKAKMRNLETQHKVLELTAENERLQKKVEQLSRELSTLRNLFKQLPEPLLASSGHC

| SMILES | outcome | AC50 |
| --- | --- | --- |
| C=CC(F)(C(F)(F)F)C(F)(F)C(F)(F)F (stereo not given) | inactive |  |
| N#CCCC(Br)(C#N)CBr (stereo not given) | inactive |  |
| c1ccc(-c2cccc(-c3ccccc3)c2)cc1 | inactive |  |
| c1ccc2c(c1)Oc1ccccc1O2 | inactive |  |
| Oc1cccc(-c2ccccc2)c1 | inactive |  |
| Cc1cc(Cl)ccc1N | inactive |  |
| CC[N+](CC)(CC)CC | inactive |  |
| O=[N+]([O-])c1cc([As](=O)(O)O)ccc1O | inactive |  |
| CCOc1ccc(N)cc1 | inactive |  |
| Cc1ccccc1OP(=O)(Oc1ccccc1)Oc1ccccc1 | inactive |  |
| C[CH2][Hg][S]c1ccccc1C(=O)O |  | 2230 nM (active) |
| N#Cc1ccncc1 | inactive |  |
| CC(C)(c1ccc(O)c(-c2ccccc2)c1)c1ccc(O)c(-c2ccccc2)c1 | inactive |  |
| NNCCO | inactive |  |
| O=C(CBr)c1ccc(O)cc1 | inactive |  |
| Cc1cc(-c2cc(C)c(N)c(C)c2)cc(C)c1N | inactive |  |
| Nc1nc(N)nc(Cl)n1 | inactive |  |
| CCCCC(CC)COC(=O)Cl (stereo not given) | inactive |  |
| C=C(C)[C@@H]1CC=C(C=O)CC1 | inactive |  |
| CCNc1nc(NCC)nc(SC)n1 | inactive |  |

| SMILES | outcome | AC50 |
| --- | --- | --- |
| Cc1cccc(C)c1NC(=O)CN1CCCC1=O | inactive |  |
| CCOC(=O)CCN(SN(C)C(=O)Oc1cccc2c1OC(C)(C)C2)C(C)C | inactive |  |
| ClCCN1CCOCC1 | inactive |  |
| [F][Sn]([c]1ccccc1)([c]1ccccc1)[c]1ccccc1 |  | 2150 nM (active) |
| COCCl | inactive |  |
| N#Cc1ccc(Cl)cc1 | inactive |  |
| c1csc(-c2ccc(-c3cccs3)s2)c1 | inactive |  |
| BrCC(Br)c1ccccc1 (stereo not given) | inactive |  |
| C=CC(=O)NC(C)(C)CC(C)=O | inactive |  |
| C=C(C)C(=O)OCC(CC)CCCC (stereo not given) | inactive |  |
| O=S1(=O)OC(c2cc(Br)c(O)c(Br)c2)(c2cc(Br)c(O)c(Br)c2)c2ccccc21 | inactive |  |
| O=NN1CCCCCC1 | inactive |  |
| CC(=O)C(F)(F)C(F)(F)F | inactive |  |
| C=CC(=O)[O][Sn]([CH2]CCC)([CH2]CCC)[CH2]CCC | inactive |  |
| CC(=Cc1ccccc1)[N+](=O)[O-] | inactive |  |
| Cc1cc(Cl)ccc1OC(C)C(=O)O (stereo not given) | inactive |  |
| CCOP(=S)(OCC)O/N=C(\C#N)c1ccccc1 | inactive |  |
| OCCCCO | inactive |  |
| CCOC(=O)C(SP(=S)(OC)OC)c1ccccc1 (stereo not given) | inactive |  |
| O=c1oc2ccccc2c(O)c1C(CC(O)c1ccc(-c2ccc(Br)cc2)cc1)c1ccccc1 (stereo not given) | inactive |  |
